According to the supplement of paper PMC10849652:
The full data set covers some 8,800 targets. This sample favours those with a hit. About 0.5% of all pairs of compound and target were hits.

Tests used:
Experiment in all cases: log2 fold change, soluble protein after heating vs DMSO (PISA); higher = thermal stabilisation; K562 lysate, 10 uM; active = over 0.2 and 3.5 SD of the protein, either way, in both replicates (recomputed)
ibrutinib = compound: C=CC(=O)N1CCC[C@@H](n2nc(-c3ccc(Oc4ccccc4)cc3)c3c(N)ncnc32)C1 [ibrutinib]
Outline: (§1)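 Pellets of K562 cells were dounce-homogenised in PBS pH 7.4 with 1 mM MgCl2, and the crude extract was held at 1 mg/mL protein for a 30 min treatment with 10 μM compound. Aliquots were heated for 3 min over 48°C-58°C and pooled before NP-40 was added to 0.5% at 4°C. The supernatant from 21,000xg for 90 min was quantified by TMTpro 16plex LC-MS/MS with channel sums equalised. Values are reported from duplicates as log-two fold change in thermal stability relative to solvent controls.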

[1] = compound: CC(=O)c1cnc2ccc(-c3cc(Cl)c(O)c(Cl)c3)nc2c1N[C@H]1CC[C@H](CN(C)C)CC1
Outline: as §1

ralimetinib = compound: CC(C)(C)Cn1c(N)nc2ccc(-c3[nH]c(C(C)(C)C)nc3-c3ccc(F)cc3)nc21 [ralimetinib]
Outline: as §1

[2] = compound: CC(C)(O)CC(=O)NCCn1ccc2ncnc(Nc3ccc(Oc4cccc(C(F)(F)F)c4)c(Cl)c3)c21
Outline: as §1

[3] = compound: CC(C)C1=C2N=C(C=C(N2N=C1)NCC3=CC=CC=C3)NCCCCCCN
Outline: as §1

[4] = compound: CC1=C(C(CC(=O)N1)C2=CC=C(C=C2)C(F)(F)F)C(=O)NC3=C(C=C4C(=C3)C=NN4)F
Outline: as §1

[5] = compound: CC1=C(C2=C(C=C1)C(=O)C3=CC=CC=C3N2CCCN)C
Outline: as §1

[6] = compound: CC1=C(C=C(C=C1)NC(=O)C2=CC(=CC=C2)C(C)(C)C#N)NC3=CC4=C(C=C3)N=CN(C4=O)C
Outline: as §1

[7] = compound: CC1=C(C=C(C=C1)NC(=O)C2=CC(=CC=C2)N(C)C)NC(=O)C3=CC=C(C=C3)O
Outline: as §1

[8] = compound: CC1=CC=C(C=C1)SC2=C3C=C(SC3=CN=C2)C(=O)N
Outline: as §1

vemurafenib = compound: CCCS(=O)(=O)Nc1ccc(F)c(C(=O)c2c[nH]c3ncc(-c4ccc(Cl)cc4)cc23)c1F [vemurafenib]
Outline: as §1

[9] = compound: CCCS(=O)(=O)Nc1ccc(F)c(C(=O)c2c[nH]c3ncc(Cl)cc23)c1F
Outline: as §1

barasertib = compound: CCN(CCCOc1ccc2c(Nc3cc(CC(=O)Nc4cccc(F)c4)[nH]n3)ncnc2c1)CCOP(=O)(O)O [barasertib]
Outline: as §1

[10] = compound: CC[C@@H]1C(=O)N(C)c2cnc(Nc3ccc(C(=O)NC4CCN(C)CC4)cc3OC)nc2N1C1CCCC1
Outline: as §1

volasertib = compound: CC[C@@H]1C(=O)N(C)c2cnc(Nc3ccc(C(=O)N[C@H]4CC[C@H](N5CCN(CC6CC6)CC5)CC4)cc3OC)nc2N1C(C)C [volasertib]
Outline: as §1

[11] = compound: CCn1c(C(=O)N(C2CC2)C2CC2)cc2c3c(ncn3C)c(Nc3cc(C)n(C)n3)nc21
Outline: as §1

[12] = compound: CCn1cc(-c2ccnc3[nH]c(-c4cccc(CN(C)C)c4)cc23)c(-c2ccc(NC(=O)N(C)C)cc2)n1
Outline: as §1

[13] = compound: CN1CCC(CNc2ccc3ncc(-c4cccc(OC(F)(F)F)c4)n3n2)CC1
Outline: as §1

saracatinib = compound: CN1CCN(CCOc2cc(OC3CCOCC3)c3c(Nc4c(Cl)ccc5c4OCO5)ncnc3c2)CC1 [saracatinib]
Outline: as §1

sotrastaurin = compound: CN1CCN(c2nc(C3=C(c4c[nH]c5ccccc45)C(=O)NC3=O)c3ccccc3n2)CC1 [sotrastaurin]
Outline: as §1

Measured: log2 fold change

STAT2 (UniProt P52630)
UniProt P52630, sequence (P52630 whole entry, looked up): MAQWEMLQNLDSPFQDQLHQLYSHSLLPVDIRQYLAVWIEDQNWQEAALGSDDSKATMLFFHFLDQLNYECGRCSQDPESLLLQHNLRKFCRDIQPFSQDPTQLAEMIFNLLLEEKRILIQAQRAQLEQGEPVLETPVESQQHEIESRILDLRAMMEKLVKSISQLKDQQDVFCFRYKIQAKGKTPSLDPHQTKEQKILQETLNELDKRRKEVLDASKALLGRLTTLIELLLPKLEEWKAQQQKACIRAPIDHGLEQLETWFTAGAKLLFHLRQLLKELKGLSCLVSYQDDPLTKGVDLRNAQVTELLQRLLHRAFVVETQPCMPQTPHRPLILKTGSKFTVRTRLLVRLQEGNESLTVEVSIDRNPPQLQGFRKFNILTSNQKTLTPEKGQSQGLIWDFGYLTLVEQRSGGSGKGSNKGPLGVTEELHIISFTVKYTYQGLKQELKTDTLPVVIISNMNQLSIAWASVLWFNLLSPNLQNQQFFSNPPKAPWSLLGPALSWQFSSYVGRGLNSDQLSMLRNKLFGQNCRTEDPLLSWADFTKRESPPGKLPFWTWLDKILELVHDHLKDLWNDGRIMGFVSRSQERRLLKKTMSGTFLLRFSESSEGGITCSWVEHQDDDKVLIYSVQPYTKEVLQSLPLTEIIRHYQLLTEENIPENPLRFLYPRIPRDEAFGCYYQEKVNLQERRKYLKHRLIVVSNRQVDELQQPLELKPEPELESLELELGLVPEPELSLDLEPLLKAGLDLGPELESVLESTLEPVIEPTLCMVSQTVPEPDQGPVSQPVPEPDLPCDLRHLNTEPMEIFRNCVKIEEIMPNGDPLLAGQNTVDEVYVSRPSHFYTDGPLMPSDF
inactive: ibrutinib 0.007 | [1] 0.007 | ralimetinib 0.04 | [2] -0.026 | [3] -0.003 | [4] 0.009 | [5] -0.002 | [6] -0.059 | [7] 0.003 | [8] 0.004 | vemurafenib 0.04 | [9] 0.026 | barasertib -0.021 | [10] -0.03 | volasertib -0.047 | [11] 0.033 | [12] -0.011 | [13] -0.164 | saracatinib -0.009 | sotrastaurin 0.029

SYNRG (UniProt Q9UMZ2)
inactive: ibrutinib -0.023 | [1] -0.028 | ralimetinib -0.016 | [2] -0.083 | [3] 0.015 | [4] -0.019 | [5] -0.018 | [6] -0.042 | [7] 0.022 | [8] -0.052 | vemurafenib -0.006 | [9] 0.022 | barasertib 0.015 | [10] 0.037 | volasertib 0 | [11] -0.019 | [12] 0.017 | [13] -0.1 | saracatinib 0.013 | sotrastaurin -0.009

SKA2 (UniProt Q8WVK7)
inactive: ibrutinib 0.037 | [1] 0.004 | ralimetinib 0.016 | [2] -0.003 | [3] 0.014 | [4] -0.004 | [5] 0.032 | [6] -0.099 | [7] -0.011 | [8] -0.03 | vemurafenib 0 | [9] 0.014 | barasertib 0.078 | [10] 0 | volasertib -0.043 | [11] 0.02 | [12] -0.032 | [13] -0.015 | saracatinib 0.028 | sotrastaurin -0.097

SQLE (UniProt Q14534)
UniProt Q14534, sequence (Q14534 whole entry, looked up): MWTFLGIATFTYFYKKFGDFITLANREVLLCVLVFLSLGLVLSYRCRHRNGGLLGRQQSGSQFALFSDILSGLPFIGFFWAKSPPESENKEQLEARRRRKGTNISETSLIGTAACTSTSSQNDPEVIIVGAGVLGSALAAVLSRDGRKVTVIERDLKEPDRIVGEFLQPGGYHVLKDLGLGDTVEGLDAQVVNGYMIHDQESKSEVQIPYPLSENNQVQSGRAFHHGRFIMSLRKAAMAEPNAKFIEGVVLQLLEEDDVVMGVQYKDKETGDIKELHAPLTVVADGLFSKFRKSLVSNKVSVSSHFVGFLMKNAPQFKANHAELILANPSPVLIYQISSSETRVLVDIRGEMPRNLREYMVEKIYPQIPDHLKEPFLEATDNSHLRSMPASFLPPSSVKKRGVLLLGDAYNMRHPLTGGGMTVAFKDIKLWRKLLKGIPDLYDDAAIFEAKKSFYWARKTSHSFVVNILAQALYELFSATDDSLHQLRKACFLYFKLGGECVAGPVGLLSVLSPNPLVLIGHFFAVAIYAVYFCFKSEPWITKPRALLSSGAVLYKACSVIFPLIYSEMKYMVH
inactive: ibrutinib 0.028 | [1] 0.051 | ralimetinib 0.081 | [2] -0.047 | [3] 0 | [4] -0.02 | [5] -0.006 | [6] 0.039 | [7] -0.06 | [8] -0.027 | vemurafenib 0.036 | [9] -0.01 | barasertib 0.103 | [10] 0.051 | volasertib 0.073 | [11] -0.063 | [12] -0.06 | [13] -0.02 | saracatinib 0.077 | sotrastaurin 0.065

STK3 isoform 2 (UniProt Q13188)
UniProt Q13188, sequence (Q13188 whole entry, looked up): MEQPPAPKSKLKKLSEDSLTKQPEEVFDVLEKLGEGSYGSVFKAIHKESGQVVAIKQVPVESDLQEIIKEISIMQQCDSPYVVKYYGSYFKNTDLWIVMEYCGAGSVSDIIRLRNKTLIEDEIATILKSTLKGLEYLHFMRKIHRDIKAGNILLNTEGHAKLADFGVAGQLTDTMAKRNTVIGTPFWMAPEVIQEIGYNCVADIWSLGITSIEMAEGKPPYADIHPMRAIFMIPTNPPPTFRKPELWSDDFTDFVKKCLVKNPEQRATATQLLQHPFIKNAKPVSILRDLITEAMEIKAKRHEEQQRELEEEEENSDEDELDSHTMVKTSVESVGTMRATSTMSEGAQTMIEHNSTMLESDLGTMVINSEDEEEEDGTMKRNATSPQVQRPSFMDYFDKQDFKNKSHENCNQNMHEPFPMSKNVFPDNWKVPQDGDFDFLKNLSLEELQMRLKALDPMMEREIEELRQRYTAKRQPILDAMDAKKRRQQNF
inactive: ibrutinib 0.11 | [1] 0.364 | ralimetinib -0.001 | [2] 0.037 | [3] 0.026 | [4] -0.005 | [5] 0 | [6] -0.025 | [7] 0.016 | [8] -0.073 | vemurafenib 0.046 | [9] 0.04 | barasertib 0.032 | volasertib -0.047 | [11] -0.012 | [12] -0.017 | [13] 0.216 | saracatinib -0.01 | sotrastaurin 0.142

SOX5 (UniProt P35711)
UniProt P35711, sequence (P35711 whole entry, looked up): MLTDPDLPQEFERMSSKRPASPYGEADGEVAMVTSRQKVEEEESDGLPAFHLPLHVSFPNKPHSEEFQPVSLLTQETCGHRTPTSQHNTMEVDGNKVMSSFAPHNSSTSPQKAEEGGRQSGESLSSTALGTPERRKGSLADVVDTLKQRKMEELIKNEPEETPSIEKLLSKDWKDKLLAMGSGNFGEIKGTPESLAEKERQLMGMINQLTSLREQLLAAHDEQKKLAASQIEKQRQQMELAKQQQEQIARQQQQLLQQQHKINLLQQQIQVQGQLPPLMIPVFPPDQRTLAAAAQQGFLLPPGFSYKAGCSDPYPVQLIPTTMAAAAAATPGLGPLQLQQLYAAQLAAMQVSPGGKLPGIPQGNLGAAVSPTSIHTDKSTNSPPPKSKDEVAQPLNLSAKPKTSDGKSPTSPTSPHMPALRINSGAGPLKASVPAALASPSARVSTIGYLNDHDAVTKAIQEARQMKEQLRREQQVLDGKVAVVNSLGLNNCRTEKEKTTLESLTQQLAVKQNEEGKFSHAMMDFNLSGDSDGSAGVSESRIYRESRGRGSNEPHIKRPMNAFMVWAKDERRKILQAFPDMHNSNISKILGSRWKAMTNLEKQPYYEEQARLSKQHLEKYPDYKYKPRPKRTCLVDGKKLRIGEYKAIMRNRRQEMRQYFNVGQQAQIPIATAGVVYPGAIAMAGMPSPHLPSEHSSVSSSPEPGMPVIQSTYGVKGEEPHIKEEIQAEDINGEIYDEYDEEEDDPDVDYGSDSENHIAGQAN
inactive: ibrutinib -0.064 | [1] 0.14 | ralimetinib -0.049 | [2] 0.02 | [3] 0.091 | [5] 0.053 | [6] 0.036 | [7] 0.088 | [8] -0.105 | vemurafenib 0.141 | [9] 0.175 | barasertib 0.048 | [10] 0.176 | volasertib -0.034 | [11] 0.049 | [12] -0.043 | [13] -0.043 | saracatinib 0.076 | sotrastaurin -0.131

SLC30A6 isoform 2 (UniProt Q6NXT4)
UniProt Q6NXT4, sequence (Q6NXT4 whole entry, looked up): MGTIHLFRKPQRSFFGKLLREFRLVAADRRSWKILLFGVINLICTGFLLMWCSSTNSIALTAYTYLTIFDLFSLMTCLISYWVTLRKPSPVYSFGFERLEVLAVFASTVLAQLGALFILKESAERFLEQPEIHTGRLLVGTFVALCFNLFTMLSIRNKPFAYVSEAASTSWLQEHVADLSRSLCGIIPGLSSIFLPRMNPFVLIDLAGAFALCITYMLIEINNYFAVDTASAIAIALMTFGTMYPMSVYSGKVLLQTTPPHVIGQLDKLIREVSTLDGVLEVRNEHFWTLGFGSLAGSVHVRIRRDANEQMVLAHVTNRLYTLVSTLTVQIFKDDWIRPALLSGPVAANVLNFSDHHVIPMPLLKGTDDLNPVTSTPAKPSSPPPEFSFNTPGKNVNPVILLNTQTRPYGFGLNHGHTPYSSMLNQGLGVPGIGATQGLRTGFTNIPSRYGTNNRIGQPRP
inactive: ibrutinib 0.052 | [1] -0.019 | ralimetinib -0.013 | [2] -0.016 | [3] -0.023 | [4] 0.047 | [6] -0.022 | [7] 0.053 | [8] 0.011 | vemurafenib -0.098 | [9] 0.018 | barasertib 0.146 | [10] 0.105 | volasertib 0.001 | [11] -0.03 | [12] -0.127 | [13] 0.063 | sotrastaurin -0.004

STMN3 (UniProt Q9NZ72)
UniProt Q9NZ72, sequence (Q9NZ72 whole entry, looked up): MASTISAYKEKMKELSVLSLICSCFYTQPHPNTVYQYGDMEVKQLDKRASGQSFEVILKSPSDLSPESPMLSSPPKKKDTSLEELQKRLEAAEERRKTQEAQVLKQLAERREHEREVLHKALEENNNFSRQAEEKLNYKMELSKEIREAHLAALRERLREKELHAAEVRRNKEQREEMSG
inactive: ibrutinib 0.006 | [1] -0.028 | ralimetinib 0.093 | [2] 0.025 | [3] -0.089 | [4] -0.003 | [5] -0.059 | [6] 0.012 | [7] -0.011 | [8] 0.009 | vemurafenib -0.123 | [9] -0.006 | barasertib 0.098 | [10] 0.096 | volasertib 0.002 | [11] -0.066 | saracatinib 0.053 | sotrastaurin 0.009

SMIM1 (UniProt B2RUZ4)
UniProt B2RUZ4, sequence (B2RUZ4 whole entry, looked up): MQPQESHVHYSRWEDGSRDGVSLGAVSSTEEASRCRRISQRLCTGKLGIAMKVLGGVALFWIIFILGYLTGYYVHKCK
inactive: ibrutinib 0.018 | [1] 0.005 | ralimetinib 0.054 | [2] 0.036 | [3] 0.081 | [4] -0.132 | [6] -0.042 | [7] -0.021 | [8] 0.058 | [9] 0.013 | barasertib 0.002 | [10] -0.108 | volasertib 0.026 | [11] -0.096 | [12] -0.036 | [13] -0.222 | sotrastaurin 0.088

SSX5 isoform 2 (UniProt O60225)
UniProt O60225, sequence (O60225 whole entry, looked up): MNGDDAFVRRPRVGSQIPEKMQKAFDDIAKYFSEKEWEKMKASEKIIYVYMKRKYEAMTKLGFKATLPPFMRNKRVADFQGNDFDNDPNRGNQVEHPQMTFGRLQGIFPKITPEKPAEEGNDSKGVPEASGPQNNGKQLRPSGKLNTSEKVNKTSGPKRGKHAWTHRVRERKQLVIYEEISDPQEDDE
active: [12] -0.926
inactive: ibrutinib -0.081 | [1] 0.028 | ralimetinib 0 | [2] 0.032 | [3] -0.261 | [4] -0.089 | [7] -0.018 | [8] -0.003 | vemurafenib 0.143 | [9] 0.062 | barasertib -0.065 | [10] -0.188 | volasertib 0.013 | [11] 0.031 | [13] 0.049

SH3BP2 isoform 4 (UniProt P78314)
UniProt P78314, sequence (P78314 whole entry, looked up): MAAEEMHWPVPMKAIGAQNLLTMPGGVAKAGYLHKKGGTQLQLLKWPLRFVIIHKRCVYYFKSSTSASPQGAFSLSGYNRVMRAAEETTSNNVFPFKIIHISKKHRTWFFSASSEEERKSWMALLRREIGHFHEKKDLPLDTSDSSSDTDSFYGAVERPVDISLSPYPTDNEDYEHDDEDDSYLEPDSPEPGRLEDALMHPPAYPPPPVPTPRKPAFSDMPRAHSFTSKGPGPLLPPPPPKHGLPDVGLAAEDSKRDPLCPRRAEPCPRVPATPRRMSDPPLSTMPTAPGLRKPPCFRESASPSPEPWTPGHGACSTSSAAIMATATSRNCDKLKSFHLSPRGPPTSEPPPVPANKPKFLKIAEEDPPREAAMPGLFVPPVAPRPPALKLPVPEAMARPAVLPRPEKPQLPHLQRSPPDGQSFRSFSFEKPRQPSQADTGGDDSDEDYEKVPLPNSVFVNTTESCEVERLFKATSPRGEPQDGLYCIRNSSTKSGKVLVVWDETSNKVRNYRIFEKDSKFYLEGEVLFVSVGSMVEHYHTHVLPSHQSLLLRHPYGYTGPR
inactive: ibrutinib 0.096 | [1] -0.084 | ralimetinib 0.07 | [2] 0.137 | [3] -0.004 | [5] -0.297 | [6] 0.03 | [7] -0.126 | [8] 0.073 | vemurafenib 0.087 | [9] -0.017 | barasertib -0.075 | volasertib -0.052 | [11] 0.029 | [12] -0.04 | [13] 0.089 | saracatinib 0.006 | sotrastaurin 0.02

SIX5 (UniProt Q8N196)
UniProt Q8N196, sequence (Q8N196 whole entry, looked up): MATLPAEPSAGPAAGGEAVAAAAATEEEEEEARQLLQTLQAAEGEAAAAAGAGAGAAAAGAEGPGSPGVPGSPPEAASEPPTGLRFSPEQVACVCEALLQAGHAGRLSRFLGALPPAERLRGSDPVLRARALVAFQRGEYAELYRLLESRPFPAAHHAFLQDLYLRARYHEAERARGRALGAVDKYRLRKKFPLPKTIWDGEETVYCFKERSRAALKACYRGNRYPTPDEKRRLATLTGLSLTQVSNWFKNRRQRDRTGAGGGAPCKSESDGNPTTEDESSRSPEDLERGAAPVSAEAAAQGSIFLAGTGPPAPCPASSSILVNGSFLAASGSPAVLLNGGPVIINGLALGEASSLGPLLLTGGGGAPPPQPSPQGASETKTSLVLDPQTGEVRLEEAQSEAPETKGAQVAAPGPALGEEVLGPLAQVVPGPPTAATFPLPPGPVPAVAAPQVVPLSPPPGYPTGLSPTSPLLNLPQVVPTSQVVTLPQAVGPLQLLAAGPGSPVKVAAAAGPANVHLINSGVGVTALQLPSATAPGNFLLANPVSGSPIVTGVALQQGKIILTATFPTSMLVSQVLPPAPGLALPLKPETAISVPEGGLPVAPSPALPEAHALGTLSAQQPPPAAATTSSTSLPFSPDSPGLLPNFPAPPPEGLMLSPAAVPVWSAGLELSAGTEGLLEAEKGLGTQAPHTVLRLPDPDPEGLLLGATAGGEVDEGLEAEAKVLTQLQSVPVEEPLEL
inactive: ibrutinib -0.021 | [1] 0.009 | ralimetinib -0.023 | [2] -0.046 | [3] -0.042 | [4] -0.061 | [5] 0.011 | [6] 0.017 | [7] 0.13 | [8] 0.021 | [9] 0.031 | barasertib -0.026 | volasertib -0.046 | [11] 0.084 | [12] 0.538 | [13] -0.132 | saracatinib -0.093 | sotrastaurin -0.009
